Results taken from the OligoGym collection.

The sequences below were run against CACNA1S (assay: pooled miR-30 sensor sort-seq; sequence = guide strand). Conditions: shRNA.
Also: reference of the scale not given here.

Sequence | sensor-assay potency score (higher = more potent)
TTGGACAAGTCGGTGCACCTGA | 0.00785
TCTGAAGTCCTCAACATCCATG | -1.41
TTGAGCAGGATGTAGTTGCCAC | -0.202
TATCTCAGCAAACTGGAGGGGT | -0.123
TCTAGTTGCTGCTTCTCCCGGA | 0.563
TAGTAGTATGCAAAGTTGGTGC | -0.181
TTACCTTCCGTCTTGATCTTGA | 0.578
TTCAGCATCTCCACACAGGGTT | 0.136
TACATCTTCATCAGCATCTCAG | -0.408
TACACGTAGTAGTAGCCCCTGC | -0.425
TTTAAGGATCTGATTTCTCATG | -1.14
TTGAGGACAATCTCCACAGTGA | -0.144
ATTAGATTCAAACTCATCGATT | -0.846
ATACTGTACACATTGGCGCTGG | 0.068
TAGTATGCAAAGTTGGTGCCAC | 0.194
TTCATCAGCATCTCAGTGGTGA | 0.298
TTGGTGATCTTGAAGATCCTCA | 0.453
TTCCAGGAAGTTGTCCACCTGG | -0.276
TCTTGTACTCAGTCTCTCCCTG | 0.136
TTGAGGATCATCTCCAGGGTGA | -0.175
TTGATCTTGAGTGCCGTGCGGA | -0.578
TTGATCAGCCTCATGACACGGA | 0.698
TTGTCGAAGTGGAAGTCGCTGT | -0.229
TTGAGGTCCAGTCTTCCCCTGT | -0.528

The sequences below were run against CACNA2D4 in the same assay as above. Conditions: shRNA.

Sequence | sensor-assay potency score (higher = more potent)
TTGGAGATCAGAATGAACCCGT | 0.657
TATACTTCTCAAACACCGGCTC | -0.108
TTTATACCTGGATAGATCCTGA | -0.0984
TAATAGTCGAACACCAGGGATT | -1.39
TTGTTGTCGATGACGAAGCAGT | -0.871
TCGATTGTCTCGGTCCGCCTGG | -0.412
TTCCAGAGGAATCTTGGCCTGT | 0.14
TTTGACTTCTGTCGCCTCCTGC | -0.115
TTGTAATAGTCGAACACCAGGG | -0.554
TCAGGTGTCAGGAACTTCCTGT | 0.631
TTATACTTCTCAAACACCGGCT | -0.014
TCTGTGATGCAGTAGATCCAGT | -0.578
